Sampled rows, rich in hits. Any-hit rate of the full collection: about 19%.
HT1080NT lethal: qHTS for induction of synthetic lethality in tumor cells producing 2HG: qHTS for the HT-1080-NT fibrosarcoma cell line; HT-1080-NT fibrosarcoma viability, CellTiter-Glo ATP luminescence, 48 h; Potency, µM (series often up to 46.1 µM), without a hit: top-dose activity, negative = less viability, actives largely listed as cytotoxic; hit rate 1.6% among 360,000; AID 686970, 2013;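 further: NT is the 2HG producing partner of a matched IDH1 knockdown line; potency means the concentration at half of the fitted maximal effect; 0% = DMSO-treated cells and -100% = media-only wells without cells; nearly all actives have a fitted effect of over 55% in size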
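Viability of the 2HG-overproducing fibrosarcoma line after 48 hours of compound exposure at 37 degrees C was determined by luminescence with CellTiter-Glo, and concentration-effect curves were then fitted and categorized.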
IL1B secr inh: qHTS for Inhibitors of Inflammasome Signaling: IL-1-beta AlphaLISA Primary Screen. THP-1 LPS/ATP IL-1B secretion, AlphaLISA, 16 h; active compounds read low. activity change, % at 57.5 µM. hit rate 4.7% among 360,000; in the data active means activity change below about -50%; inconclusive means mostly about -30% to -49%
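Secreted IL-1B measured by AlphaLISA bead assay after 16 h compound exposure of THP-1 cells; compounds (final up to 57.5 uM) added 1 h before LPS (250 ng/mL) and ATP (1.25 mM) stimulation; lower signal means less secretion.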
DT40 TDP1 CPT: qHTS for Inhibitors of human tyrosyl-DNA phosphodiesterase 1 (TDP1): qHTS in cells in presence of CPT; hit rate 12% among 420,000; Potency, µM (titrated, usually from 46.2 µM), inactives show at the top dose activity change, negative = growth inhibition, most hits filed as inhibitors; chicken DT40 Tdp1-/-;hTDP1 cells + 20 nM CPT, ATP luminescence, 48 h; further: potency means the concentration at half of the fitted maximal effect; nearly all actives have a fitted effect of over 55% in size
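Chicken DT40 Tdp1-/- cells complemented with human TDP1, 400 cells/well, exposed to compounds plus 20 nM camptothecin for at least 48 h at 37 C; viability read as ATP content by CellTiter-Glo luminescence.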
HT1080 IDH1KD tx: qHTS for induction of synthetic lethality in tumor cells producing 2HG: qHTS for the HT-1080-IDH1KD cell line; HT-1080 IDH1 knockdown viability, ATP luminescence, 48 h; Potency, µM (doses to about 46.1 µM), without a hit: at the top dose activity, negative = toxicity, hits mostly cytotoxic; hit rate 2% among 360,000; AID 686971, 2013;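 further: potency means the concentration at half of the fitted maximal effect; 0% = DMSO wells and -100% = cell-free medium wells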
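CellTiter-Glo luminescence after 48 h compound exposure at 37 degrees C of IDH1-knockdown HT-1080 cells in 5% FBS RPMI. %Activity scaled between DMSO wells and cell-free media wells, with curves fitted and assigned curve classes.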
DT40 TDP1 no CPT: qHTS for Inhibitors of human tyrosyl-DNA phosphodiesterase 1 (TDP1): qHTS in cells in absence of CPT. Potency, µM (highest dose often 46.2 µM), without a hit: top-dose activity change, negative = growth inhibition, most hits filed as inhibitors. hit rate 15% among 420,000. AID 686978, 2013. DT40 Tdp1-/- hTDP1 cells, no CPT, ATP luminescence, 48 h; further: potency means the concentration at half of the fitted maximal effect; nearly all actives have a fitted effect of over 55% in size
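Readout: luminescence from CellTiter-Glo after 30 min in the dark at RT. Cells: DT40 Tdp1-/- with stable hTDP1, 400/well. Exposure: compounds alone, ≥48 hr, 37 °C.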
* hit, by the source's call; u = inconclusive; x = no result shown. Unless noted, the call rests on the fitted dose curve; in most records, active means well fitted curve in the direction sought with a large enough effect; inconclusive means small, poorly fitted or top-dose-only effect, or another doubt; inactive means no such curve, though single readings can be large; an effect the other way counts as inactive or inconclusive. Unless noted, on the % scale 0 is the no-effect control and ±100 the full control effect.

SMILES	HT1080NT lethal	IL1B secr inh	DT40 TDP1 CPT	HT1080 IDH1KD tx	DT40 TDP1 no CPT
Cc1cccc(CS(=O)(=O)Cc2ccc(C(=O)NC3CCCC3)o2)c1	4.7%	32.2	-24.2%	2.0%	14.6%
Cc1ccc(CN2CCSc3ccc(C(=O)NCc4ccco4)cc32)cc1	-8.7%	u	u	u	u
COc1ccc2oc(C(=O)N3CCN(c4ncccn4)CC3)c(C)c2c1	0.0%	13.8	-29.7%	7.2%	-15.5%
Cc1cccn2c(=O)c(C(=O)N3CCN(c4ccccc4)CC3)cnc12	x	x	-10.3%	x	-16.1%
Cc1ccc(Sc2ccc(NC(=O)CCl)cc2)c(C)c1	-1.7%	-66.9*	14.6µM*	-21.0%	18.4µM*
Cn1ncc2c(N3CCC(Cc4ccccc4)CC3)ncnc21	-25.0%	17.0	u	u	16.4µM*
CCCOc1cccc(-c2cc(C(=O)N/N=C/c3ccccn3)c3ccccc3n2)c1	-28.1%	-97.7*	11.6µM*	u	9.2µM*
O=C(CCC1CCCN(C(=O)CC2=CCCCC2)C1)N1CCN(c2ccccn2)CC1 (stereo not given)	-1.0%	0.0	u	-21.3%	16.4µM*
O=C(CCn1c(=O)oc2cc(Cl)ccc21)Nc1ccc(O)cc1	-22.4%	-16.7	-29.8%	-1.9%	u
COc1ccccc1CNc1nc(-c2ccccc2OC)nc2ccccc12	x	x	18.4µM*	x	20.6µM*
COc1ccc(CCNC(=O)COC(=O)COc2c(C)cc(C)cc2C)cc1OC	7.8%	22.0	-8.7%	4.5%	2.1%
Nc1ncnc2c1ncn2[C@@H]1O[C@H](CNCc2ccc(OCc3ccccc3)cc2)[C@@H](O)[C@H]1O	-25.7%	-0.3	18.4µM*	-24.9%	10.3µM*
O=C(CSCc1cccc(Cl)c1)OCc1nc2ccsc2c(=O)[nH]1	1.3%	49.8	-8.3%	2.8%	-7.8%
Cc1ccc(CN2CCSc3ccc(C(=O)Nc4ccc(C)cc4)cc32)cc1	x	x	16.4µM*	x	16.4µM*
COc1ccc(S(=O)(=O)N2CCC(C(=O)Nc3cccc(Cl)c3)CC2)cc1OC	-2.5%	-21.1	-24.8%	-24.3%	u
CN(C(=S)NC(=O)C1CCCC1)c1ccccc1	0.0%	5.7	-24.4%	5.5%	-17.9%
CCCCCC(=O)N1C[C@H](n2cc(C3CC3)nn2)[C@@H](O)C[C@@H]1c1ccc(Cl)cc1	2.1%	-7.5	u	3.1%	13µM*
Cc1ccc(C(C)(C)C)cc1S(=O)(=O)N1CC(=O)Nc2ccccc21	u	-99.7*	-5.1%	-10.6%	u
CCCCCN1CSC(=S)N(Cc2ccccc2)C1	-0.7%	-95.3*	4.61µM*	-17.6%	3.66µM*
Clc1ccc(CSc2ncnc3c2ncn3C2CCCCO2)cc1 (stereo not given)	-18.7%	-25.6	u	-29.2%	16.4µM*
COc1ccc(N2CCN(C(CNC(=O)C(C)(C)C)c3cccnc3)CC2)cc1 (stereo not given)	-1.6%	-6.1	-9.0%	0.7%	u
Cc1c(-c2ccc(O)cc2)nn(-c2ccc(O)cc2)c1-c1ccc(OCCN2CCCCC2)cc1	x	x	18.8µM*	x	29.9µM*
COc1ccccc1CCNC(=O)c1ccc(NC(=O)CC2SC(N3CCCC3)=NC2=O)cc1 (stereo not given)	0.6%	7.8	-17.1%	6.8%	-24.7%
COCOc1ccc(/C=C2/Oc3cc(OCOC)cc(OCOC)c3C2=O)c(OCOC)c1	-0.9%	-11.6	13µM*	2.5%	23.1µM*
CCCCN(C(=O)c1ccc(-c2ccc(Cl)cc2)o1)c1c(N)n(CCC)c(=O)[nH]c1=O	-0.4%	-28.2	-8.1%	-2.7%	-7.3%
SMILES	HT1080NT lethal	IL1B secr inh	DT40 TDP1 CPT	HT1080 IDH1KD tx	DT40 TDP1 no CPT
C=CCN1C(=O)c2ccc(C(=O)N(CCC)CC(=O)Nc3ccccc3C)cc2C1=O	5.0%	-3.2	-0.4%	5.7%	4.1%
COCCNC(=O)C1(C)CCCN(CCC(=O)c2ccc(Br)cc2)C1 (stereo not given)	u	-15.5	5.8µM*	u	7.31µM*
CCOC(=O)c1sc2nccc(N(C)C)c2c1N=CNOCc1ccccc1	-28.5%	-7.5	u	-23.9%	u
CCC(C)Nc1nc2c(c(=O)n(C)c(=O)n2C)n1Cc1ccc(F)cc1 (stereo not given)	-4.5%	15.3	18.4µM*	-22.5%	u
Cn1c(CNc2ccc(Cl)cc2)nnc1SCc1ccccc1	-5.8%	u	-29.5%	-7.8%	-22.0%
COc1cc(C(=O)N2CCc3ccccc32)c([N+](=O)[O-])cc1OC	11.0%	25.3	32.2%	3.7%	-14.0%
CC1(C(=O)NCC2CC2)Cc2c(-c3ccccc3)ccnc2O1 (stereo not given)	-20.6%	44.6	9.2µM*	-24.2%	13µM*
CS(=O)(=O)Nc1cccc(C(=O)CC2(O)C(=O)Nc3ccccc32)c1 (stereo not given)	-5.9%	7.5	10.7%	-6.1%	-6.2%
COc1ccc(C(CNC(=O)c2ccc(-c3nc4ccccc4s3)o2)N2CCCC2)cc1 (stereo not given)	u	-16.1	23.1µM*	-27.2%	20.6µM*
Cc1cccc(CCNC(=O)C2CCN(c3ncnc4c3nc3n4CCCCC3)CC2)c1	x	x	2.7%	x	4.0%
CCOc1ccc(CCNC(=O)C2CCCN(S(=O)(=O)N(C)c3ccc(F)cc3)C2)cc1 (stereo not given)	x	x	20.6µM*	x	20.6µM*
O=S(=O)(Cc1ccccc1)NCC1CCCN(Cc2ccc3nonc3c2)C1 (stereo not given)	-2.6%	23.1	1.9%	-2.0%	6.0%
Cc1ccc2scc(N3CCCCC3C)c(=O)c2c1 (stereo not given)	x	x	-8.2%	x	-10.9%
CC(=O)c1cccc(NC(=O)c2c(F)c(F)c(F)c(F)c2F)c1	-2.1%	-28.8	u	-7.9%	29.1µM*
CCn1c(CN2CCOCC2)nnc1SCC(=O)Nc1ccccc1Cl	14.5%	3.5	26.1%	9.6%	-7.9%
O=C1N=C(N2CCCCC2)S/C1=C\c1ccc(Cl)cc1	13.7%	0.0	u	6.0%	u
COC(=O)C1=C(C(=O)OC)SC(=C2C(=S)C(C)(C)N(C(=O)C3CC3)c3ccccc32)S1	-2.5%	-50.3*	u	u	u
Cc1c(NC(=O)c2ccc(NS(=O)(=O)c3ccc(F)c(F)c3)cc2)c(=O)n(-c2ccccc2)n1C	5.4%	2.6	-1.1%	0.0%	-4.5%
COc1ccc(N2CCN(C(c3ccccc3OC)c3nnnn3C3CCCC3)CC2)cc1 (stereo not given)	0.2%	u	23.1µM*	1.4%	20.6µM*
COc1cc(OC)c(OC)cc1/C=C1\SC(N2CCCCC2)=NC1=O	-3.8%	-17.5	-26.0%	-13.4%	u

Screening results: PubChem BioAssay, National Center for Advancing Translational Sciences (NCATS)
